OTUD3 inh: inhibitors of human OTUD3 deubiquitinase; purified OTUD3, Ub-rhodamine fluorescence, 2 h; inhibition, % at 25 µM; hit rate 0.7% among 47,000
USP28 inh: inhibitors of human USP28 deubiquitinase | Ubiquitin carboxyl-terminal hydrolase 28 (Homo sapiens), Q96RU2 | purified USP28, Ub-rhodamine cleavage fluorescence, 30 min | inhibition, % at 25 µM | hit rate 3% among 47,000 | AID 1645857, 2021
Target sequence (Q96RU2 whole entry, looked up): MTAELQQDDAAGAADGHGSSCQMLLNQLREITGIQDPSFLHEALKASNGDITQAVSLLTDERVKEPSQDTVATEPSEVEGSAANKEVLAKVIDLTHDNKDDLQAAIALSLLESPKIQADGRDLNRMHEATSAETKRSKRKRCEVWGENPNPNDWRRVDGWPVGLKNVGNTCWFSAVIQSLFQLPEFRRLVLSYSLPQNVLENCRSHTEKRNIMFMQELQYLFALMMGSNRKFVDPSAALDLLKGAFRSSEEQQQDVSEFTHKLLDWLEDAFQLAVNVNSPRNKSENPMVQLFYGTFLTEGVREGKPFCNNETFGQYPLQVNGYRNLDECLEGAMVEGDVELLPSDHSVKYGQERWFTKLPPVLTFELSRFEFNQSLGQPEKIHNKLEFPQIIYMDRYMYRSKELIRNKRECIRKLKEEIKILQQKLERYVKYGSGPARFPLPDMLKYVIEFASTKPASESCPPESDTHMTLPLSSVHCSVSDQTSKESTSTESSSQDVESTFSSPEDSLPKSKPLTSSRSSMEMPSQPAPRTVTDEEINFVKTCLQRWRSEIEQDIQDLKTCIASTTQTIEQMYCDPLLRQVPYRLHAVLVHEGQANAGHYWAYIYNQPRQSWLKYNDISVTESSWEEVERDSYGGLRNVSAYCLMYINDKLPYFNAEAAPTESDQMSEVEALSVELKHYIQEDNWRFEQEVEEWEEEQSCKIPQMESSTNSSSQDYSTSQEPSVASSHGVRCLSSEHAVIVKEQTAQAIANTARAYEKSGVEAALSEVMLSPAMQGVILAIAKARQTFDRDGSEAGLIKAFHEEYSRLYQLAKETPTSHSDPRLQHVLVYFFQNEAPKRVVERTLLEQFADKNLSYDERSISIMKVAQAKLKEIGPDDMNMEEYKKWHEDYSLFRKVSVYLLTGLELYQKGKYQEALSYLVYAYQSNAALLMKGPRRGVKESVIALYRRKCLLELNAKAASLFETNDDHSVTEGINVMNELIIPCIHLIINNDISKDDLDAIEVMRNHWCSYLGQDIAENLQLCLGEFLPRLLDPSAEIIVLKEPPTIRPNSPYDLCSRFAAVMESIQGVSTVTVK
* hit, by the source's call. Only some compounds are listed: those with a hit (about 3.3% of all), similar ones and a draw of the others. No stated cut-off is given here; in the data, active means inhibition above about 30%; inactive means the rest.

SMILES	OTUD3 inh	USP28 inh
O=C(Nc1ccccn1)N1C[C@@H]2c3nccn3-c3ccccc3[C@@H]2C1	13	9
O=C(Nc1ccc(S(=O)(=O)N2CCCCC2c2cccnc2)cc1)c1ccc2c(c1)OCO2 (configuration not stated)	10	41*
O=c1c2cc([N+](=O)[O-])ccc2nc(CN2CCN(c3ccccn3)CC2)n1-c1ccccc1F	30*	25
COc1ccccc1CNC(=O)c1ccc2c(c1)N(Cc1cccc(F)c1)C(=O)c1ccccc1S2	-17	-20
CCC(=O)Nc1nc2cc(NC(=O)Nc3cc(C)cc(C)c3)ccc2s1	31*	26
O=C(c1cscn1)N1CCC2(CC1)CC1(CO2)Nc2ccccc2-n2cccc21 (configuration not stated)	-15	-5
COc1ccc(-c2nc3n(n2)C(CC(=O)Nc2cccc4ccccc24)C(=O)N3)cc1 (configuration not stated)	19	27
COc1ccc(CC(=O)N2CCc3c(nc[nH]c3=O)C2)cc1Cl	-16	-16
CC(C)N1CC[C@@H]2[C@H]1C(=O)NC[C@H](CCC(=O)N1CCCC1)N2C	8	34*
C[C@@H](C(=O)NCCc1ccc(F)cc1)N1C(=O)N2CCc3c([nH]c4ccccc34)[C@@]2(C)C1=O	10	22
CCOC(=O)c1ccc(NC(=O)c2cnc(N3CCOCC3)nc2)cc1	30*	-70
CSc1ccccc1C(=O)Nc1sc2c(c1C(N)=O)CCCCC2	7	29
CCN1CCN(c2ncc3c(=O)n(Cc4ccccc4)ccc3n2)CC1	-15	-8
O=C(Cn1c(CNC(=O)c2ccccc2)nc2ccccc21)Nc1ccc(F)cc1	23	37*
COc1ccc(OC)c(NC(=O)CN2CCC(c3nc4ccccc4[nH]3)CC2)c1	-13	-5
CCOC(=O)c1cc(-c2ccccc2)sc1NC(=O)CNc1cccc(C(C)=O)c1	-3	-3
O=C(OCc1ccc(F)cc1)c1ccc2ccccc2n1	-8	78*
CCc1cccc(NC(=O)c2ccc(SCCN3CCOCC3)nc2)c1	3	17
CN(Cc1ccco1)C(=O)C1CCN(c2ccc(N3CCCCC3)nn2)CC1	-8	-18
COc1ccc(Cn2nnc(-c3cccc(Cl)c3)n2)cc1F	1	35*
COc1cc(OC)nc(N2CCC(C(=O)O)CC2)n1	-4	-7
O=C(c1ccc(Cl)cc1)N1CCCn2c1nc1ccccc12	-4	-9
O=C(Nc1ccc2c(c1)OCCO2)NC1CCCCC1	-5	31*
CCn1ncc2ccc(C(=O)NC3CC3)cc21	1	-12
C[C@H]1[C@H](C)CCC23CC[C@]4(C)[C@@](C=CC5[C@@]6(C)CC[C@H](O)C(C)(C)[C@@H]6CC[C@]54C)(OC2=O)[C@H]13 (some centres not stated)	32*	38*
SMILES	OTUD3 inh	USP28 inh
COc1cccc(C(=O)Nc2ccc3c(c2)N(C(C)=O)CCC3)c1	-9	0
O=C(Cn1nc(-c2ccco2)ccc1=O)Nc1cccc(Br)c1	13	12
CCOc1ccc2cc3c(nc2c1)OC(=O)N(Cc1ccc(OC)cc1)C3	21	14
O=C(/C=C/c1ccccc1Cl)NCc1ccncc1	13	11
Clc1ccc(Cc2nnc(-c3cccnc3)o2)cc1	1	31*
Cc1cc(=O)n(CC(=O)N2CCCCC2)c2c1c(C)nn2-c1ccccc1	2	-3
COc1ccc(CC2(NC(=O)c3ccccc3)N=C3C(C)=CC=CN3C2=O)cc1OC (configuration not stated)	0	-13
CC(C)Cn1c(CNC(=O)c2ccccc2F)nnc1SCC(=O)N1CCOCC1	14	9
COc1ccc(-c2cc(C(=O)NCCC3=CCCCC3)nn2C2CCS(=O)(=O)C2)cc1 (configuration not stated)	10	43*
COc1ccc(N2CCN(CCCNC(=O)c3cc(C(F)(F)F)n(C)n3)CC2)cc1	-5	-10
Fc1cnc(N2CCC3(CCCN(c4ncccn4)C3)C2)nc1 (configuration not stated)	-6	-8
O=C(Nc1ccc2c(c1)OCO2)c1cc(-c2ccco2)on1	17	30*
Cc1ccccc1CNC(=O)CCCN1C(=O)C(c2ccccc2)Oc2cccnc21 (configuration not stated)	13	-7
O=C(CCc1ccc2c(c1)CCO2)Nc1cccnc1	-6	3
O=C(Cn1cnc2cc([N+](=O)[O-])ccc2c1=O)c1c[nH]c2ccccc12	-11	13
CC(=O)N[C@H]1C[C@H]2CN(Cc3ccccc3)c3ccccc3CN2C1	-160	-136
O=C(NCc1ccc2c(c1)OCO2)c1[nH]nc2c1CCc1ccccc1-2	7	24
Cc1cc(C(=O)N2CCOC3(CC=CCN(CCc4ccccc4)C3=O)C2)n2nccc2n1 (configuration not stated)	76*	-1
Cc1cccc(N2CCN(C(=O)C3CCN(c4nc5cccnc5s4)CC3)CC2C)c1 (configuration not stated)	-12	-2
CCCc1nc2sc3c(NC4CCCCC4)ncnc3c2c2c1CCC2	5	75*
COc1ccccc1Nc1cc(C)c2ccccc2n1	-3	5
COc1cc(C(=O)OCC(=O)N2CCC(Cc3ccccc3)CC2)c([N+](=O)[O-])cc1OC	18	21
COc1cccc(-c2cc(C(=O)N3CC(c4nc5ccccc5[nH]4)C3)[nH]n2)c1	9	33*
O=C(Nc1ccc(F)cc1F)NC1CCN(c2ccccc2)C1=O (configuration not stated)	12	45*
CCc1c(Cl)c(O)c(Cl)c(O)c1C(=O)O[C@H]1C(C)O[C@@H](OC/C2=C\C=C\CC(O)/C(C)=C/C(CC)C(O[C@@H]3OC(C)(C)[C@H](O)C(OC(=O)C(C)C)[C@@H]3O)/C(C)=C/C(C)=C/CC(C(C)O)OC2=O)[C@@H](OC)C1O (some centres not stated)	32*	85*
SMILES	OTUD3 inh	USP28 inh
COc1cc(C)cc2c1C(=O)c1c(cc(O)c(Cl)c1O)C2=O	76*	80*
CC(C)C1Cc2c(sc3nc(SCC(=O)Nc4cccc5ccccc45)nc(N)c23)CO1 (configuration not stated)	1	-9
COc1ccc(Cn2nnc(C(=O)NC3CCCCC3)c2-n2cccc2)cc1	22	42*
O=C1CCSc2ccccc2N1Cc1ccccc1F	0	25
Cc1cc(-c2ccc(S(=O)(=O)NCc3ccc(Cl)cc3)s2)on1	3	59*
COc1cccc(-n2c(SCC(=O)N3CCc4ccccc43)nnc2-c2cccnc2)c1	2	4
COC(=O)C1CCN(C(=O)CC[C@H]2CNC(=O)[C@@H]3[C@@H](CCN3C3CCCCC3)N2C)CC1	9	31*
O=C(CCCOc1ccc(Cl)cc1Cl)N(CC1CCCO1)c1nc2ccccc2s1 (configuration not stated)	5	10
Cc1nc2ccccc2n1CC(=O)OCc1cccc(Cl)c1	-7	0
Cc1ccc(NC(=O)C2CCN(c3cncnc3N3CCCC3)CC2)cc1	-9	90*
COc1ccccc1N1CCN(C2CC(=O)N(c3ccc(C(C)C)cc3)C2=O)CC1 (configuration not stated)	13	4
O=C(NCC1CCCO1)c1cn(Cc2ccccc2)nc1-c1cccnc1 (configuration not stated)	1	-9
O=C1CCN(C(=O)c2ccc(C(=O)c3ccccc3)cc2)CC1	14	3
C[C@]12C(=O)N(c3ccc(C(=O)NCc4ccc(F)cc4)cc3)C(=O)N1CCc1c2[nH]c2ccccc12	16	15
O=C(CC1CCCC1)N1CCC(Oc2cc(N3CCCC3)ncn2)C1 (configuration not stated)	-8	-12
COCCCNC(=O)c1ccc(Cn2c(=O)c3ccccc3n(CC(=O)Nc3ccc(OC)cc3)c2=O)cc1	0	5
COc1ccc(CNC(=O)CCc2nnc3n(Cc4ccccc4Cl)c(=O)c4ccccc4n23)cc1	33*	36*
